In PubChem BioAssay one finds composite z-score and z-score data, which are given here for 13 compounds.

Calls of active or inactive are those of the source. Unless noted, how the calls were made is not given here.

The subject of assay [1] is XIP peptide (Xip251-270) binding. As to the kind of experiment: small-molecule binders of XIP peptide, primary screen, biochemical, small-molecule microarray, fluorescence 635/667 nm, 0.1 µg/mL protein (AID 1182). The conditions noted are these: fluorescent protein binding, 635 nm, higher = more signal, called active from +8 up or from −8 down.
The subject of another assay is XIP peptide (Xip251-270). In words: small-molecule binders of XIP peptide, primary screen, biochemical, small-molecule microarray, fluorescence 635/667 nm, 0.5 µg/mL protein (AID 1183). The conditions noted are these: small-molecule microarray binding, fluorescence 635 nm; higher = more signal.
Assay [2] can be described thus: Plasmodium falciparum growth inhibition, primary screen, strain 3D7, DAPI fluorescence, 100 nL (AID 1184).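 Further: parasites grown inside human red blood cells in medium with human serum.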 The conditions noted are these: P. falciparum 3D7 growth, 3 d, higher = more signal.
Assay [3] concerns the target Homeobox protein Hox-A13 (Mus musculus) (UniProt Q62424). As to the kind of experiment: inhibitors of HoxA13-DNA binding, primary screen, biochemical, fluorescence polarization, labeled oligonucleotide (AID 1185). As to conditions: 15 min, higher = more signal, called active from +8 up or from −8 down. On the technique in general: Fluorescence polarisation rises when a labelled molecule tumbles more slowly, as on binding a larger partner.

A short description of assay [4]: inhibitors of hydroxyurea-induced Chk1 phosphorylation, primary screen, imaging, HeLa, phospho-Chk1 antibody, percent positive cells (AID 1186). As to conditions: hydroxyurea-induced phospho-Chk1 immunofluorescence imaging, higher = more signal.
Assay [5] is described as follows: inhibitors of hydroxyurea-induced Chk1 phosphorylation, primary screen, imaging, HeLa, phospho-Chk1 nuclear intensity (AID 1187). The conditions noted are these: hydroxyurea-induced phospho-Chk1 immunofluorescence imaging, higher = more signal.

Chain of Homeobox protein Hox-A13 (Mus musculus) (Q62424 whole entry, looked up): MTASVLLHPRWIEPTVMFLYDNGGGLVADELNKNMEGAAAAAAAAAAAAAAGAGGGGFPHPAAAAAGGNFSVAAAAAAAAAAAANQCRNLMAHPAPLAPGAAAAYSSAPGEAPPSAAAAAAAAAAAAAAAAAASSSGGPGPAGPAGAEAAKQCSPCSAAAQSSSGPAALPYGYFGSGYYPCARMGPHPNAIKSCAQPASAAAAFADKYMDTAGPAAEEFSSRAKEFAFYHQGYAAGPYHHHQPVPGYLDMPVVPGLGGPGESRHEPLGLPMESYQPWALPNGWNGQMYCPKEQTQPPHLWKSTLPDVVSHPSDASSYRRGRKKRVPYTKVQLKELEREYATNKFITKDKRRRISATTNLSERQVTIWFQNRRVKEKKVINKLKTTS

Regarding `CCCC[C@@H](O)C1=C(COc2ccccc2)C[C@H]2C(=O)N(C)C(=O)[C@H]2[C@H]1CO`, the composite z-score is -0.35 (inactive) in assay [1] and -0.442 with XIP peptide (Xip251-270). The z-score in assay [2] was -0.764; in assay [3] it was -3.48 (inactive); in assay [4], -1.66 (inactive); in assay [5] it was -1.41 (inactive).

Regarding `CCCCC(=C=CC[C@@H](O)c1ccccc1OCCO)C[C@@H](O)COCc1ccccc1`, the results for the composite z-score (in assay [1]; in the assay with XIP peptide (Xip251-270)) were -0.175 (inactive) and 0.868, respectively. In addition, the z-score in assay [2] was -1.67; in assay [3], -4.72 (inactive); in assay [4], 0.193 (inactive); in assay [5], 1.06 (inactive).

With `CN1C(=O)C2C=CC(C(O)COCc3ccccc3)N(N(c3ccccc3)c3ccccc3)C2C1=O` (stereo not drawn), the composite z-score was 0.441 (inactive) in assay [1] and 0.74 in the assay with XIP peptide (Xip251-270). Moreover, the z-score in assay [2] is -0.144; in assay [3], -0.885 (inactive); in assay [4], -0.0138 (inactive); in assay [5], -0.35 (inactive).

In the case of `COc1ccc([Si](C)(C)[C@@H]2[C@@H](CC(=O)N3Cc4ccccc4C[C@H]3CO)O[C@]3(C(=O)N(Cc4cccc(N5C(=O)c6cccc7cccc5c67)c4)c4ccccc43)[C@H]2C)cc1`, the composite z-score in assay [1] is 1.26 (inactive); with XIP peptide (Xip251-270), 0.574. Moreover, the z-score is -2.59 in assay [2], -1.47 (inactive) in assay [3], 0.115 (inactive) in assay [4] and -0.0849 (inactive) in assay [5].

With `[N-]=[N+]=NCc1ccccc1[C@@H]1OC(c2ccc(OCCCO)cc2)=N[C@]1(CCS(=O)(=O)c1ccccc1)C(=O)NCC(O)CO` (stereo partly drawn), the composite z-score in assay [1] was 2.02 (inactive); with XIP peptide (Xip251-270) it was 0.831. The z-score was -2.26 in assay [2], -1.52 (inactive) in assay [3], -0.519 (inactive) in assay [4] and -0.524 (inactive) in assay [5].

As for `COC(=O)CCCCCCC(=O)Nc1ccc(NC(=O)CCCC[P+](c2ccccc2)(c2ccccc2)c2ccccc2)cc1`, the figures for the composite z-score (in assay [1]; in the assay on XIP peptide (Xip251-270)) were -0.369 (inactive) and 0.102, respectively. Also, the z-score in assay [2] is -1.46; in assay [3] it was -1.31 (inactive); in assay [4], -0.917 (inactive); in assay [5], -1.21 (inactive).

As for `O=C1N(Cc2ccccc2)c2ccccc2[C@@H]2OC(c3ccc(OCCCO)cc3)=N[C@]12Cc1ccccc1`, the composite z-score in assay [1] is 0.0973 (inactive); in the assay with XIP peptide (Xip251-270), 0.862. Further, the z-score in assay [2] is -2.45; in assay [3], -2.22 (inactive); in assay [4] it was -0.389 (inactive); in assay [5] it was -0.321 (inactive).

Take `CCOc1cc(C(O)C2C=CC3C(=O)N(C)C(=O)C3N2Nc2ccccc2)ccc1O` (stereo not drawn): the results for the composite z-score (in assay [1]; in the assay with XIP peptide (Xip251-270)) were 0.705 (inactive) and 0.273, respectively. For the same compound, the z-score in assay [2] is -0.211; in assay [3], -2.42 (inactive); in assay [4], -0.0768 (inactive); in assay [5], -0.677 (inactive).

With `[N-]=[N+]=Nc1ccccc1[C@H]1OC(c2ccc(OCCCO)cc2)=N[C@@]1(CCS(=O)(=O)c1ccccc1)C(=O)NCCN1CCOCC1`, the composite z-score is 0.345 (inactive) in assay [1] and 0.868 in the assay on XIP peptide (Xip251-270). In addition, the z-score in assay [2] is -2.52; in assay [3], -5.15 (inactive); in assay [4], 0.392 (inactive); in assay [5], 0.812 (inactive).

Take `NC(=O)NCC#Cc1ccc2c(c1)[C@]1(C(=O)N2)[C@H](C(=O)O)[C@H]2C(=O)O[C@H](c3ccccc3)[C@H](c3ccccc3)N2[C@@H]1c1ccc(OCCO)cc1`: the composite z-score in assay [1] was -0.316 (inactive); in the assay on XIP peptide (Xip251-270) it was 0.419. The z-score in assay [2] is -0.46; in assay [3], -6.34 (inactive); in assay [4], 0.242 (inactive); in assay [5], 0.615 (inactive).

Regarding `C=C(C)c1cc2c(c(CCCCCC)n1)[Si](C(C)C)(C(C)C)OC2`, the composite z-score in assay [1] is -0.525 (inactive); with XIP peptide (Xip251-270), -0.115. For the same compound, the z-score in assay [2] was -0.631; in assay [3], -1.76 (inactive); in assay [4], 0.213 (inactive); in assay [5] it was 1.53 (inactive).

In the case of `C=CCC(OC(C)=O)[C@@H]1[C@@H](N(Cc2cc3ccccc3o2)C(=O)Cc2ccc(F)cc2)c2cc(OCCCO)ccc2N1C(=O)c1ccc2ccccc2c1` (stereo partly drawn), the composite z-score is -0.231 (inactive) in assay [1] and -0.271 with XIP peptide (Xip251-270). Moreover, the z-score in assay [2] is 1.15; in assay [3] it was -1.95 (inactive); in assay [4], 0.608 (inactive); in assay [5], 0.308 (inactive).

`COc1ccc([Si](C)(C)[C@@H]2[C@@H](CC(=O)N3Cc4ccccc4C[C@H]3CO)O[C@]3(C(=O)N(C)c4ccccc43)[C@H]2C)cc1`: the composite z-score is 0.176 (inactive) in assay [1] and 0.773 in the assay with XIP peptide (Xip251-270). Also, the z-score was -2.74 in assay [2], -6.03 (inactive) in assay [3], -1.6 (inactive) in assay [4] and -0.901 (inactive) in assay [5].
